PubChem BioAssay
Activity calls are given as the source filed them. Unless noted, how the calls were made is not given here.

What was measured:
[1] = A549 cell viability effects, profiling panel, calcein-AM fluorescence, 48 h, basal (AID 1162); settings: higher = more signal; further: test concentration not given here
[2] = adipocyte viability effects, profiling panel, cell-based, 3T3-L1 adipocytes, calcein-AM fluorescence, 48 h, basal (AID 1163); settings: 3T3-L1 adipocytes viability, higher = more signal; further: test concentration not given here
[3] = HepG2 cell viability effects, profiling panel, calcein-AM fluorescence, 48 h, basal (AID 1164); settings: higher = more signal; further: test concentration not given here
[4] = MM1S cell viability effects, profiling panel, calcein-AM fluorescence, 48 h, basal (AID 1165); settings: higher = more signal;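 further: viability of MM1S multiple myeloma cells under basal unstimulated conditions; test concentration not given here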
[5] = basal RPMI8226 viability, no added stimulus, profiling panel, cell-based, calcein-AM fluorescence, 48 h, PK04 Diversity Set (AID 1166); settings: RPMI8226 myeloma viability, higher = more signal;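 further: cells grown under basal conditions without added stimulus; test concentration not given here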
[6] = basal HepG2 mitochondrial membrane potential changes, profiling panel, cell-based, JC-1 fluorescence, 24 h, 100 nL compound (AID 1167); settings: higher = more signal; further: test concentration not given here
[7] = basal 3T3-L1 adipocyte mitochondrial potential changes, profiling panel, cell-based, JC-1 fluorescence, 3T3-L1 adipocytes, 24 h, 100 nL compound (AID 1168); settings: JC-1 mitochondrial fluorescence, higher = more signal, called active from +8 up or from −8 down; further: test concentration not given here
[8] = basal RPMI8226 mitochondrial membrane potential changes, profiling panel, cell-based, JC-1 fluorescence, 24 h, 100 nL compound (AID 1169); settings: RPMI8226 myeloma, JC-1 mitochondrial potential fluorescence, higher = more signal; further: test concentration not given here
[9] = basal MM1S mitochondrial membrane potential changes, profiling panel, cell-based, JC-1 fluorescence, 24 h, 100 nL compound (AID 1170); settings: higher = more signal; further: test concentration not given here
[10] = A549 lung cancer cell viability effects, profiling panel, resazurin fluorescence, 24 h, PK04 Diversity Set (AID 1171); settings: higher = more signal, called active from +8 up or from −8 down; further: test concentration not given here
[11] = HepG2 liver cancer cell viability effects, profiling panel, resazurin fluorescence, 24 h, PK04 Diversity Set (AID 1172); settings: higher = more signal; further: test concentration not given here
[12] = basal S. cerevisiae growth modulation, no modifier, primary screen, OD600, strain BY4716, 24 h, basal condition (AID 1173); settings: OD600, 24 h, higher = more signal, called active from +8 up or from −8 down
[13] = MM1S myeloma cell viability, profiling panel, resazurin fluorescence, basal, 24 h, PK04 Diversity Set (AID 1174); settings: higher = more signal, called active from +8 up or from −8 down;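 further: MM1S multiple myeloma cell line; test concentration not given here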
[14] = target: Dihydroorotate dehydrogenase (quinone), mitochondrial (Plasmodium falciparum (isolate 3D7)) (UniProt Q08210); experiment: PfDHODH enzyme inhibitors, primary screen, biochemical, C-terminal His tag, absorbance 600 nm (AID 1175); settings: DCIP absorbance 600 nm, higher = more signal, called active from +8 up or from −8 down;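 further: recombinant parasite enzyme with a five histidine tag at its C terminus; test concentration not given here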
[15] = P. aeruginosa biofilm formation inhibitors, primary screen, strain PAO1, LB-PBS medium, absorbance 600 nm (AID 1176); further: test concentration not given here; settings: P. aeruginosa PAO1 growth/biofilm, A600, 12 h; higher = more signal
[16] = S. cerevisiae RM11-1a growth modifiers, primary screen, strain RM11-1a, OD600, basal, 24 h (AID 1177); settings: OD600, 24 h, higher = more signal, called active from +8 up or from −8 down;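 further: cultures grown under basal conditions with no added stressor; test concentration not given here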
[17] = E. coli acrAB mutant growth effects, primary screen, E. coli filamentation inducers, strain DRC39, OD650, 24 h (AID 1178); settings: higher = more signal, called active from +8 up or from −8 down;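 further: growth measured as culture turbidity by optical density at 650 nm; test concentration not given here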
[18] = E. coli acrAB mutant growth effects, primary screen, E. coli filamentation inducers, strain DRC39, OD650, 48 h (AID 1179);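 further: screen aims at cell division blockers that make cells filament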; settings: E. coli DRC39 delta-acrAB growth, higher = more signal, called active from +8 up or from −8 down
[19] = RPMI8226 myeloma cell viability, profiling panel, resazurin fluorescence, basal, 24 h, PK04 Diversity Set (AID 1180); settings: higher = more signal;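 further: RPMI8826 multiple myeloma cell line at 5000 cells per well; test concentration not given here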
[20] = target: E3 ubiquitin-protein ligase XIAP (Homo sapiens) (UniProt P98170); experiment: XIAP binders, primary screen, biophysical, small-molecule microarray, fluorescence 635 nm (AID 1181); settings: small-molecule microarray binding, higher = more signal;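 further: score merges 667 nm emission and signal to noise over triplicate slides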
Chain of E3 ubiquitin-protein ligase XIAP (Homo sapiens) (P98170 whole entry, looked up): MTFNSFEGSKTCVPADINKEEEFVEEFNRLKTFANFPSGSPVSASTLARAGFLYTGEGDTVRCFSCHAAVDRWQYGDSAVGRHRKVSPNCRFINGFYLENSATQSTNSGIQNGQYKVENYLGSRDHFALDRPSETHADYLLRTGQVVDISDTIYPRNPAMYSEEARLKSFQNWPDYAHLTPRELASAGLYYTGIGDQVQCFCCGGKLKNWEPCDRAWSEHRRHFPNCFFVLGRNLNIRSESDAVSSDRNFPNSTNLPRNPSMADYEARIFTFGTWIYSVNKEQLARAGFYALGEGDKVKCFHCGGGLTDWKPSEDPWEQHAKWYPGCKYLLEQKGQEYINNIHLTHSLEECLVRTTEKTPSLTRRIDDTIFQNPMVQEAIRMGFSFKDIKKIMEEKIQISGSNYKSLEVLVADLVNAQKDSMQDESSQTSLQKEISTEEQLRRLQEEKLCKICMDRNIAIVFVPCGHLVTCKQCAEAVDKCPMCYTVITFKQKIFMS

Chain of Dihydroorotate dehydrogenase (quinone), mitochondrial (Plasmodium falciparum (isolate 3D7)) (Q08210 whole entry, looked up): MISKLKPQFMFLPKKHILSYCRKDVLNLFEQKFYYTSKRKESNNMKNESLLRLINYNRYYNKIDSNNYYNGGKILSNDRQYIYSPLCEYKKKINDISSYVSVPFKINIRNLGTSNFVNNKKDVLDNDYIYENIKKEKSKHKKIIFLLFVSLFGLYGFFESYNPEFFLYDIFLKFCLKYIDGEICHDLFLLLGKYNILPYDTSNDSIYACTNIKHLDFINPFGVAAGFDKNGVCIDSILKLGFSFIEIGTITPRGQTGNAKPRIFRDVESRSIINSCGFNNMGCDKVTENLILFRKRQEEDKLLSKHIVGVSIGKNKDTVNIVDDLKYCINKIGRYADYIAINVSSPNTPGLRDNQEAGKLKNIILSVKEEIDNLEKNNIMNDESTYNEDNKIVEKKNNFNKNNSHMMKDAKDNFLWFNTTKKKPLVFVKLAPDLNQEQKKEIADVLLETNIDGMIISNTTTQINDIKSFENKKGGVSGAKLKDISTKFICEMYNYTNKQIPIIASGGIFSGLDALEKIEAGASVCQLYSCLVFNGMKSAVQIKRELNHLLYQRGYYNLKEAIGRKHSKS

SMILES	z-score [1]	z-score [2]	z-score [3]	z-score [4]	z-score [5]	z-score [6]	z-score [7]	z-score [8]	z-score [9]	z-score [10]	z-score [11]	z-score [12]	z-score [13]	composite z-score [14]	z-score [15]	z-score [16]	z-score [17]	z-score [18]	z-score [19]	composite z-score [20]
C[N+](C)(C)CCCC[C@@H]1NC(=O)[C@@H]2C[C@H](C(=O)NCCCCCCNC(=O)CS)[C@H](c3cccc(OCCO)c3)N2C1=O	-0.14	-0.0406	1.5	0.954	0.186	1.53	0.215 (inactive)	0.476	-0.677	-0.333 (inactive)	0.0265	0.159 (inactive)	-0.0664 (inactive)	0.092 (inactive)	-0.117 (inactive)	-0.18 (inactive)	0.253 (inactive)	0.832 (inactive)	0.24	0.131
CCN(CC)c1ccc(N2CC=CC34O[C@@H]5C=CCCOC(=O)C5[C@H]3C(=O)N(CCCO)[C@@H]4C2=O)cc1 (stereo not given in full)	-0.0905	0.848	0.0124	-0.0503	-0.402	0.723	0.673 (inactive)	0.0131	0.744	-0.209 (inactive)	-0.704	-1.25 (inactive)	0.61 (inactive)	-0.429 (inactive)	0.525 (inactive)	-0.294 (inactive)	1.21 (inactive)	0.764 (inactive)	0.237	-0.516
O=C1c2ccccc2[C@](Cc2ccccc2I)(C(=O)O)[C@H](c2ccc(CO)cc2)N1Cc1ccccc1C(F)(F)F	-0.26	-0.24	0.458	-1.58	-2.58	-0.51	-0.476 (inactive)	-0.832	-0.478	0.427 (inactive)	1.02	-0.874 (inactive)	0.283 (inactive)	0.833 (inactive)	-0.0528 (inactive)	0.893 (inactive)	-0.0217 (inactive)	-0.0555 (inactive)	0.0019	0.12
CC(C)CNC(=O)[C@@]1(C)c2ccccc2C(=O)N(C(C)C)[C@H]1c1ccc(CO)cc1	-0.238	-0.511	-0.178	0.0151	-0.847	-0.372	-0.638 (inactive)	0.809	-0.481	-0.0586 (inactive)	-0.174	-0.128 (inactive)	-0.434 (inactive)	-0.449 (inactive)	-0.273 (inactive)	-0.207 (inactive)	-0.314 (inactive)	-0.049 (inactive)	-0.434	-0.135
CCOC(=O)C1=CC[C@@H](c2ccccc2)N(S(=O)(=O)c2ccc(C)cc2)[C@H]1c1ccc(C#N)cc1	0.423	-0.574	-0.178	-0.306	-0.973	0.51	-1.12 (inactive)	0.124	-0.725	1.39 (inactive)	0.162	1.5 (inactive)	-0.116 (inactive)	-0.0753 (inactive)	0.381 (inactive)	-0.299 (inactive)	-0.604 (inactive)	-0.288 (inactive)	-1.4	0.0123
C=C(COC)/C(=C/C[C@H](OC(C)=O)c1ccccc1OCCO)c1cnc2ccccc2c1	0.406	-0.309	-0.738	-2.08	-1.32	1.4	-1.34 (inactive)	-0.439	-0.62	-0.0424 (inactive)	-0.192	1.36 (inactive)	-0.885 (inactive)	-2.14 (inactive)	1.57 (inactive)	1.19 (inactive)	-0.447 (inactive)	-0.334 (inactive)	-0.784	-0.173
CC(C)[C@H]1COC(=O)N1C(=O)[C@H]1[C@@H](c2ccccc2)N(c2ccccc2)O[C@@H]1C	0.198	0.343	0.612	-0.357	0.133	0.941	0.997 (inactive)	-0.361	-1.46	1.72 (inactive)	0.701	-1.42 (inactive)	0.517 (inactive)	-0.656 (inactive)	0.0694 (inactive)	1.46 (inactive)	0.166 (inactive)	0.703 (inactive)	1.41	0.0785
CN1C(=O)C2C(C1=O)C1C=C(c3ccc(CO)cc3)C2C(C2CC2)N1Cc1cc2c(cc1Br)OCO2 (stereo not given)	0.302	0.575	1.81	-0.387	-1.75	3.74	0.673 (inactive)	-0.73	-0.565	-1.84 (inactive)	-0.698	-2.01 (inactive)	-1.31 (inactive)	-2.33 (inactive)	0.0061 (inactive)	-0.889 (inactive)	0.101 (inactive)	-0.0102 (inactive)	-1.47	0.111
CC(C)C[C@@H]1NC(=O)[C@@H]2C[C@H](C(=O)NCCCCN(C)C)[C@H](c3ccc(O)cc3)N2C1=O	-0.583	-0.339	-0.375	0.12	0.579	-1.26	-0.0811 (inactive)	-0.0507	0.218	0.408 (inactive)	0.955	0.463 (inactive)	0.396 (inactive)	-0.0312 (inactive)	-0.475 (inactive)	0.505 (inactive)	-0.113 (inactive)	-0.401 (inactive)	0.0109	0.102
COCCOC(=O)N1C(=O)[C@@]2(c3cc(C#CCCO)ccc31)[C@H](c1ccc(O)cc1)N1[C@H](c3ccccc3)[C@H](c3ccccc3)OC(=O)[C@H]1[C@@H]2C(=O)N1CCCCCCC1	-0.0601	0.943	1.18	0.632	-1.22	-0.701	-0.838 (inactive)	0.242	0.271	-0.44 (inactive)	-0.681	0.015 (inactive)	-0.216 (inactive)	0.232 (inactive)	0.915 (inactive)	0.38 (inactive)	0.27 (inactive)	-0.002 (inactive)	-0.98	0.23
C=CCN1C(=O)[C@@]2(O[C@@H](CCO)[C@H]([Si](C)(C)c3ccc(OC)cc3)[C@H]2C)c2cc(NC(C)=O)ccc21	0.103	-0.213	-0.411	-1.36	-1.56	-0.96	-0.296 (inactive)	-0.484	-0.722	-1.17 (inactive)	-0.865	-1.47 (inactive)	-1.6 (inactive)	-1.13 (inactive)	-0.188 (inactive)	1.48 (inactive)	0.166 (inactive)	0.121 (inactive)	-1.43	0.436
COC(=O)C(CC#Cc1ccc2c(c1)[C@]1(C(=O)N2)[C@H](C(=O)N2CCCCCCC2)[C@H]2C(=O)O[C@H](c3ccccc3)[C@H](c3ccccc3)N2[C@@H]1c1ccccc1OCCO)C(=O)OC	-0.65	0.091	0.491	-0.216	-0.421	0.0896	1.09 (inactive)	-0.835	-1.33	0.901 (inactive)	-0.198	0.946 (inactive)	-0.0924 (inactive)	-4.91 (inactive)	1.22 (inactive)	0.0478 (inactive)	-1.19 (inactive)	-0.513 (inactive)	0.218	2.41
Cc1cccc(/C=C/C=O)c1	0.175	-0.49	0.486	-0.127	-0.46	0.895	0.898 (inactive)	-0.691	-0.313	0.0956 (inactive)	0.033	-2.91 (inactive)	-0.0488 (inactive)	-1.16 (inactive)	0.13 (inactive)	-0.181 (inactive)	0.578 (inactive)	0.35 (inactive)	0.387	-0.0559
C=CCNC(=O)[C@H]1[C@@H]2C(=O)O[C@@H](c3ccccc3)[C@@H](c3ccccc3)N2[C@@H](c2ccc(O)cc2)[C@]12C(=O)Nc1ccc(C#Cc3ccc(OC)cc3)cc12	-1.06	0.205	-1.78	-2.37	-4.35	-0.385	-0.0338 (inactive)	-1.22	-0.614	-0.989 (inactive)	-1.56	0.885 (inactive)	-1.57 (inactive)	-27 (active)	0.971 (inactive)	1.14 (inactive)	0.461 (inactive)	0.0221 (inactive)	-3.24	-0.0022
COCCCNC(=O)[C@@]1(Cc2ccccc2I)c2ccccc2C(=O)N(Cc2ccccc2)[C@H]1c1ccc(CO)cc1	0.954	0.387	0.828	-0.657	-1.25	1.71	-0.432 (inactive)	-0.136	0.651	1.67 (inactive)	0.348	0.346 (inactive)	1.01 (inactive)	1.17 (inactive)	-0.205 (inactive)	2.28 (inactive)	0.322 (inactive)	-0.15 (inactive)	1.5	-0.193
COc1ccc(C(=O)Nc2cccc(CN3C(=O)[C@@]4(O[C@@H](CCn5cc([C@H](O)c6ccccc6)nn5)[C@H]([Si](C)(C)c5ccc(OC)cc5)[C@H]4C)c4ccccc43)c2)cc1	-0.311	0.0953	-3.44	-2.63	-3.6	-2.16	-0.694 (inactive)	-1.03	-2.24	-1.88 (inactive)	-2.55	-1.74 (inactive)	-6.53 (inactive)	-0.0516 (inactive)	1.38 (inactive)	0.588 (inactive)	0.259 (inactive)	-0.237 (inactive)	-6.13	-0.0228
CN(C)CCCCNC(=O)[C@@H]1C[C@@H]2C(=O)N[C@@H](CCCCN)C(=O)N2[C@@H]1c1cccc(OCCO)c1	-0.144	-0.736	-1.03	-0.058	0.376	-1.01	-0.0937 (inactive)	-0.737	-0.0289	-0.391 (inactive)	0.0914	-0.191 (inactive)	-0.332 (inactive)	-0.318 (inactive)	0.836 (inactive)	-0.147 (inactive)	-0.383 (inactive)	-1 (inactive)	-0.165	-0.32
